# Among all 5,500 compounds or so, about 2,000 (36%) were called active. Not shown: some 18% with an inconclusive outcome. The list shows a part of the results. Values without a mark were called inactive. Cut-off read from the data, not from the text of the source: active = normalized growth mostly below about 0.91 (no sharp cut-off); inconclusive = no clear call, values can overlap the other calls; inactive = mostly above about 0.92.
# Assay: chemical genetic growth profiling, strain panel (AID 1159580);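 note: tested at 20 µM; growth read once vehicle control cultures reached saturation at 30 °C; 1 = growth at the plate median or of vehicle wells; lower values mean less growth of the strain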
# Conditions: growth OD
# [1] = S. cerevisiae deletion strains, locus YAL013W, strain DEP1, active compounds read low
# [2] = S. cerevisiae deletion strains, locus YBR229C, strain ROT2, active compounds read low
# [3] = S. cerevisiae deletion strains, locus YCL061C, strain MRC1, active compounds read low
# [4] = S. cerevisiae deletion strains, locus YDL101C, strain DUN1, active compounds read low
# [5] = S. cerevisiae deletion strains, locus YDR150W, strain NUM1, active compounds read low
# [6] = S. cerevisiae deletion strains, locus YEL061C, strain CIN8, active compounds read low
# [7] = S. cerevisiae deletion strains, locus YGR078C, strain PAC10, active compounds read low
# [8] = S. cerevisiae deletion strains, locus YHR030C, strain SLT2, active compounds read low
# [9] = S. cerevisiae deletion strains, locus YHR087W, strain rtc3, active compounds read low
# [10] = S. cerevisiae deletion strains, locus YJL187C, strain SWE1, active compounds read low
# [11] = S. cerevisiae deletion strains, locus YJR043C, strain POL32, active compounds read low
# [12] = S. cerevisiae deletion strains, locus YJR075W, strain HOC1, active compounds read low
# [13] = S. cerevisiae deletion strains, locus YKL190W, strain CNB1, active compounds read low
# [14] = S. cerevisiae deletion strains, locus YLR039C, strain RIC1, active compounds read low
# [15] = S. cerevisiae deletion strains, locus YLR058C, strain SHM2 (second series), active compounds read low
# [16] = S. cerevisiae deletion strains, locus YLR085C, strain ARP6, active compounds read low
# [17] = S. cerevisiae deletion strains, locus YLR262C, strain YPT6, active compounds read low
# [18] = S. cerevisiae deletion strains, locus YML094W, strain GIM5, active compounds read low
# [19] = S. cerevisiae deletion strains, locus YMR219W, strain ESC1, active compounds read low
# [20] = S. cerevisiae deletion strains, locus YMR263W, strain SAP30, active compounds read low
# [21] = S. cerevisiae deletion strains, locus YNL128W, strain TEP1, active compounds read low
# [22] = S. cerevisiae deletion strains, locus YNL153C, strain GIM3, active compounds read low
# [23] = S. cerevisiae deletion strains, locus YNL298W, strain CLA4 (second series), active compounds read low
# [24] = S. cerevisiae deletion strains, locus YNL322C, strain KRE1, active compounds read low
# [25] = S. cerevisiae deletion strains, locus YNR030W, strain Alg12, active compounds read low
# [26] = S. cerevisiae deletion strains, locus YOL006C, strain TOP1, active compounds read low
# [27] = S. cerevisiae deletion strains, locus YPL055C, strain LGE1, active compounds read low
# [28] = S. cerevisiae deletion strains, locus YPL241C, strain CIN2, active compounds read low
# [29] = S. cerevisiae deletion strains, locus YPR135W, strain CTF4, active compounds read low
# [30] = S. cerevisiae deletion strains, locus YDL134C, strain PPH21, active compounds read low
# [31] = S. cerevisiae deletion strains, locus YGR229C, strain SMI1, active compounds read low
# [32] = S. cerevisiae strains, strain wild type, active compounds read low
smiles,measurement,setting,value
CC(=O)Nc1ccc(S(=O)(=O)NCCCN2CCN(Cc3ccccc3)CC2)cc1Cl,normalized growth,[1],0.993
same,normalized growth,[2],1.01
same,normalized growth,[3],0.999
same,normalized growth,[4],0.952
same,normalized growth,[5],0.924
same,normalized growth,[6],1.04
same,normalized growth,[7],0.983
same,normalized growth,[8],1.03
same,normalized growth,[9],1.02
same,normalized growth,[10],1.01
same,normalized growth,[11],0.992
same,normalized growth,[12],1.01
same,normalized growth,[13],0.993
same,normalized growth,[14],0.992
same,normalized growth,[15],1.01
same,normalized growth,[16],1.02
same,normalized growth,[17],1
same,normalized growth,[18],1.01
same,normalized growth,[19],0.996
same,normalized growth,[20],0.944
same,normalized growth,[21],0.986
same,normalized growth,[22],0.994
same,normalized growth,[23],0.969
same,normalized growth,[24],0.999
same,normalized growth,[25],0.99
same,normalized growth,[26],1.02
same,normalized growth,[27],0.915
same,normalized growth,[28],1
same,normalized growth,[29],0.926
Cc1ccc(S(=O)(=O)N2CCN(CCOc3ccccc3)CC2)cc1,normalized growth,[1],1
same,normalized growth,[2],0.994
same,normalized growth,[3],0.982
same,normalized growth,[4],0.992
same,normalized growth,[30],1
same,normalized growth,[5],0.961
same,normalized growth,[6],0.972
same,normalized growth,[7],0.993
same,normalized growth,[31],0.99
same,normalized growth,[8],0.896
same,normalized growth,[9],0.995
same,normalized growth,[10],0.995
same,normalized growth,[11],1
same,normalized growth,[12],0.984
same,normalized growth,[14],0.828
same,normalized growth,[15],0.987
same,normalized growth,[16],0.966
same,normalized growth,[17],0.701 (active)
same,normalized growth,[18],0.944
same,normalized growth,[19],0.985
same,normalized growth,[21],0.997
same,normalized growth,[22],0.989
same,normalized growth,[23],0.96
same,normalized growth,[24],0.997
same,normalized growth,[25],0.967
same,normalized growth,[27],0.953
same,normalized growth,[28],0.982
same,normalized growth,[29],0.99
O=C(Cc1ccccc1)NC1CCN(S(=O)(=O)c2ccc(Cl)cc2)CC1,normalized growth,[1],1.01
same,normalized growth,[2],1
same,normalized growth,[3],0.992
same,normalized growth,[4],1.01
same,normalized growth,[5],0.996
same,normalized growth,[6],1.01
same,normalized growth,[7],0.98
same,normalized growth,[31],0.992
same,normalized growth,[8],0.973
same,normalized growth,[9],1
same,normalized growth,[11],0.985
same,normalized growth,[12],0.962
same,normalized growth,[13],0.994
same,normalized growth,[14],1
same,normalized growth,[15],0.993
same,normalized growth,[16],1.01
same,normalized growth,[17],1.01
same,normalized growth,[18],1
same,normalized growth,[19],0.999
same,normalized growth,[20],0.992
same,normalized growth,[22],0.982
same,normalized growth,[23],1.03
same,normalized growth,[24],0.998
same,normalized growth,[25],1
same,normalized growth,[26],1.02
same,normalized growth,[27],0.986
same,normalized growth,[28],1.03
same,normalized growth,[29],0.971
same,normalized growth,[32],1.01
O=S(=O)(c1ccc(Cl)cc1)N1CCN(Cc2ccccc2)CC1,normalized growth,[1],1.01
same,normalized growth,[2],0.99
same,normalized growth,[3],1.01
same,normalized growth,[4],0.985
same,normalized growth,[5],0.986
same,normalized growth,[6],0.958
same,normalized growth,[7],0.992
same,normalized growth,[8],0.856
same,normalized growth,[9],0.978
same,normalized growth,[11],1.01
same,normalized growth,[12],0.982
same,normalized growth,[14],0.846
same,normalized growth,[15],1
same,normalized growth,[16],0.985
same,normalized growth,[17],0.809 (active)
same,normalized growth,[18],0.967
same,normalized growth,[19],0.994
same,normalized growth,[20],1.02
same,normalized growth,[22],1
same,normalized growth,[23],0.956
same,normalized growth,[24],0.998
same,normalized growth,[25],0.987
same,normalized growth,[27],0.972
same,normalized growth,[28],0.978
same,normalized growth,[29],0.923
same,normalized growth,[32],0.987
Cc1ccc(S(=O)(=O)N2CCC(C(c3ccccc3)c3ccccc3)CC2)cc1,normalized growth,[1],0.998
same,normalized growth,[2],0.989
same,normalized growth,[3],0.963
same,normalized growth,[4],0.975
same,normalized growth,[5],0.948
same,normalized growth,[6],0.994
same,normalized growth,[7],0.972
same,normalized growth,[8],0.971
same,normalized growth,[9],1.05
same,normalized growth,[11],1
same,normalized growth,[12],1
same,normalized growth,[14],0.97
same,normalized growth,[15],1.01
same,normalized growth,[16],0.989
same,normalized growth,[17],0.989
same,normalized growth,[18],1
same,normalized growth,[19],0.993
same,normalized growth,[20],0.994
same,normalized growth,"S. cerevisiae deletion strains, locus YMR307W, strain GAS1, active compounds read low",1.24
same,normalized growth,[21],0.969
same,normalized growth,[22],0.988
same,normalized growth,[23],0.971
same,normalized growth,[24],0.999
same,normalized growth,[25],1.01
same,normalized growth,[27],1.06
same,normalized growth,[28],0.986
same,normalized growth,[29],0.986
same,normalized growth,[32],0.974
Cc1ccc(S(=O)(=O)N2CCCCCC2)cc1,normalized growth,[1],0.98
same,normalized growth,[2],0.997
same,normalized growth,[3],0.997
same,normalized growth,[4],0.985
same,normalized growth,[30],0.999
same,normalized growth,[5],0.976
same,normalized growth,[6],1.01
same,normalized growth,[7],0.985
same,normalized growth,[31],0.988
same,normalized growth,[8],0.896
same,normalized growth,[9],1.03
same,normalized growth,[11],0.999
same,normalized growth,[12],0.998
same,normalized growth,[14],0.881
same,normalized growth,[15],0.998
same,normalized growth,[16],0.921
same,normalized growth,[17],0.928
same,normalized growth,[18],1.02
same,normalized growth,[19],0.983
same,normalized growth,[20],1
same,normalized growth,[22],0.987
same,normalized growth,[23],0.983
same,normalized growth,[24],0.972
same,normalized growth,[25],0.983
same,normalized growth,[26],0.961
same,normalized growth,[27],1.04
same,normalized growth,[28],0.984
same,normalized growth,[29],0.843
same,normalized growth,[32],1
